Assay outcomes as filed in PubChem BioAssay.
PLC-gamma1 inh – PLC-gamma1 enzyme inhibitors, primary screen, biochemical, fluorescence, purified enzyme; 1-phosphatidylinositol 4,5-bisphosphate phosphodiesterase gamma-1 (Homo sapiens), P19174; fluorogenic substrate; inhibition, % at 12.2 µM; 370,000 tested, 0.84% active; AID 720700, 2013; in the data active means inhibition above about 9.5%
KLK7 zymogen act – proKLK7 zymogen activators, primary screen, biochemical, fluorescence intensity | purified proKLK7, EDANS-DABCYL substrate fluorescence; 100% is mature enzyme control, 0% vehicle | activation, % at 7 µM | 370,000 tested, 0.9% active;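 active means activation above the mean of all tested compounds plus 3 SD, computed per campaign excluding outliers beyond control limits, cut at about 13% in these data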
ADAM17 inh – ADAM17 inhibitors, primary screen, biochemical, QFRET; 370,000 tested, 0.83% active; recombinant ADAM17, EDANS/DABCYL FRET peptide cleavage; inhibition, % at 6.95 µM;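 active means inhibition above the mean of compounds lying between control limits plus 3 SD, set per campaign, cut at about 8.5% in these data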;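 further: 0% = DMSO-only wells as the low control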
Target sequence (P78536 215-824 limits assumed): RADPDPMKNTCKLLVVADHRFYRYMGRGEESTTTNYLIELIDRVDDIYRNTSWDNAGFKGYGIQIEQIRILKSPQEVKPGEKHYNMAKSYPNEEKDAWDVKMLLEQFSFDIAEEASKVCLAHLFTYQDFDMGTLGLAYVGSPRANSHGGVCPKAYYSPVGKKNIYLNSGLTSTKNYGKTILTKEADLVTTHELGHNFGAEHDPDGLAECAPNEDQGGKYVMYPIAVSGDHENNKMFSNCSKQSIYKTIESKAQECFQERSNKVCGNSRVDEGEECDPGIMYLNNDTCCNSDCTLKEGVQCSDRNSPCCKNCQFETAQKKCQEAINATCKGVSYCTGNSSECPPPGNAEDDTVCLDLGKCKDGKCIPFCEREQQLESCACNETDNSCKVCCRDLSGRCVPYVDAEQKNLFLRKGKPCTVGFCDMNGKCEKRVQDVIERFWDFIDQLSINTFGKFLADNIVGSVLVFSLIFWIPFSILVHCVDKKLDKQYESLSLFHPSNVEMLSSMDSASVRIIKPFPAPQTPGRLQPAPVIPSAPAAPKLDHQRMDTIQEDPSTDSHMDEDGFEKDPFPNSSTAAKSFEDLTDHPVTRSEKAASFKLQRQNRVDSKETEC
PLC-beta3 inh – human PLC-beta3 inhibitors, primary screen, biochemical, fluorescence. 370,000 tested, 0.18% active. 1-phosphatidylinositol 4,5-bisphosphate phosphodiesterase beta-3 (Homo sapiens), Q01970. AID 720704, 2013. inhibition, % at 12.2 µM. Purified PLC-beta3, fluorogenic substrate; in the data active means inhibition above about 11%;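 further: 0% = median of compound wells on plate and 100% = full blocker control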
ADAM10 inh – human ADAM10 inhibitors, primary screen, biochemical, QFRET, HTS; Disintegrin and metalloproteinase domain-containing protein 10 (Homo sapiens), O14672; AID 720582, 2013; recombinant ADAM10, EDANS/DABCYL FRET peptide cleavage, 3 h; 370,000 tested, 0.62% active; inhibition, % at 7 µM;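 active means inhibition above a per-campaign cutoff equal to the mean of compounds falling between control-based bounds plus 3 SD, cut at about 20% in these data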;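 further: 0% = DMSO wells while the 100% control is not disclosed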
proKLK7 act conf – proKLK7 zymogen activators, confirmation, biochemical, fluorescence intensity, triplicate | shares compounds with KLK7 zymogen act | purified proKLK7, EDANS-DABCYL substrate fluorescence; scaled: vehicle 0, mature enzyme 100 | activation, % at 7 µM | 3,200 tested, 68% active;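 active means activation, as change over the incubation, above the mean of all tested compounds plus 3 SD, cut at about 13% in these data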
EDANS interfere – EDANS-DABCYL substrate optical interference, artefact control for kallikrein-7 zymogen activator project, biochemical, fluorescence intensity, high throughput; no enzyme, 4 h; solvent 0%, active enzyme control 100%; activation, % at 7 µM; shares compounds with KLK7 zymogen act; 3,200 tested, 80% active; AID 686952, 2013;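 active means activation above the all-compound mean plus 3 SD, ignoring values outside control-based bounds, cut at about 4.8% in these data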;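 further: value is the 4 h activation minus the activation read at time zero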
K7 EDANS ctr – optically interferes with EDANS-DABCYL fluorescence, kallikrein-7 activator counter-screen; shares compounds with KLK7 zymogen act; EDANS-DABCYL peptide fluorescence interference, no enzyme; EC50, µM; 250 tested, 20% active; AID 720493;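 active means compounds that raise the fluorescence signal in this interference counterscreen, with EC50 at or below 10 µM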;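 further: intact quenched peptide substrate alone read at 355 nm excitation and 520 nm emission; signal is fluorescence gain from T0 to T4 after four hours at room temperature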
Starred values were filed as active, the others as inactive; i = inactive; x = no result shown. Only some compounds are listed: those with a hit (about 2.9% of all), similar ones and a draw of the others.

SMILES	PLC-gamma1 inh	KLK7 zymogen act	ADAM17 inh	PLC-beta3 inh	ADAM10 inh	proKLK7 act conf	EDANS interfere	others
CCOC(=O)C1CCCN(C(=O)c2cnn3c(C(F)(F)F)cc(-c4ccccc4)nc23)C1 (stereo not given)	-132.3	5.6	-17.8	-201.6	-35.2	x	x
CC1CC(=O)N(CCc2ccccc2)C(=O)C1	4.2	-0.1	-4.2	5.3	-8.4	x	x
CCCC[n+]1c2ccccc2cc2ccccc21	-88.8	64.9*	-243.6	-127.2	i	69.6*	74.2*
COc1cc(C2Nc3ccc4ccccc4c3C3=C2C(=O)CC(C)(C)C3)ccc1OC(C)C(=O)O (stereo not given)	i	24.1*	i	i	i	0.0	12.7*
Cc1ccc(S(=O)(=O)NCCC(=O)Oc2ccc3ccc(=O)oc3c2)cc1	i	49*	i	i	i	613*	626*
Cc1noc2c1C(c1ccc(N(C)C)cc1)C1=C(CC(C)(C)CC1=O)N2 (stereo not given)	-11.6	0.5	-0.6	-22.6	-1.2	x	x
CCCCNC(=O)C1C(c2ccccc2)=Nc2ccccc2N1C(=O)c1ccc(C)cc1 (stereo not given)	-20.4	0.6	-3.0	-28.0	-9.8	x	x
CC(C(=O)O)N1c2cccc3cccc(c23)S1(=O)=O (stereo not given)	i	21.6*	-122.7	i	-296.1	26.5*	28.0*
COc1ccc(CNC(=O)C[C@H]2C[C@H](C(=O)N(C(C)C)C(C)C)[C@@]3(C)c4[nH]c5cc(-c6ccco6)ccc5c4CCN3C2=O)cc1OC	-470.1	12.9*	-82.8	i	-295.8	11.6	10.0*
CC(=O)c1ccc(N2CCN(C(=O)C(=O)c3c(C)[nH]c4ccccc34)CC2)cc1	-3.4	0.2	-1.6	-11.3	-10.1	x	x
Cc1ccc(C2C3=C(CC(C)(C)CC3=O)Nc3onc(C)c32)cc1 (stereo not given)	-484.1	14.7*	-223.4	i	i	-3.0	-7.7
COc1ccc(-c2cn3cc(C)ccc3n2)cc1OC	-238.7	13.0*	-302.2	-293.1	i	7.7	12.7*
CCOC(=O)NN1C(=O)c2ccccc2NC1C (stereo not given)	-478.2	13.3*	-325.3	i	i	25.5*	28.3*
CCCn1nnnc1SCC(=O)N(C(C)C)C(C)C	-2.4	-0.3	-8.4	-0.6	4.9	x	x
O=S(=O)(c1ccc(N2CC=C(c3ccccc3)CC2)nc1)N1CCCC1	-18.4	0.6	-4.9	-24.5	-27.4	x	x
COCCNc1nc(N)c([N+](=O)[O-])c(NCc2ccccc2)n1	7.4	0.3	0.3	0.0	-1.9	x	x
Cc1ccccc1OC1(C)CCN(Cc2ccc3ccccc3c2)C1 (stereo not given)	-0.6	-0.5	-4.9	-1.1	-10.2	x	x
O=C1c2ccccc2NC(c2cccc(O)c2)N1NS(=O)(=O)c1ccccc1 (stereo not given)	-187.2	20.3*	-103.5	-202.5	-312.5	6.8	6.5*
CCCSC1=C(C#N)C(c2ccc(OC)cc2)C2=C(CC(C)(C)CC2=O)N1 (stereo not given)	-53.5	16.5*	-13.3	-71.3	-39.1	-1.1	-0.6
CS(=O)(=O)c1ccc(S(=O)(=O)N2CCN(C(=O)C(O)c3ccccc3)CC2)cc1 (stereo not given)	4.9	-0.2	1.5	1.0	-11.9	x	x
C#CCN(C[C@@H]1[C@@H](OC(=O)Nc2cccs2)[C@@H](OC(=O)Nc2cccs2)C[C@H](C(=O)OC)[C@@H]1C(=O)OC)S(=O)(=O)c1ccc(C)cc1	0.2	-0.2	5.8	0.5	16.8	x	x
Cc1cc(C2C(C#N)=C(N)OC3=C2C(=O)CCC3)c(C)s1 (stereo not given)	-1.9	-0.6	-1.2	-2.2	5.2	x	x
CS(=O)(=O)NN1C(=O)c2ccccc2NC12CCCC2	-481.9	71.9*	-310.1	i	i	37.8*	51.2*
CCOC(=O)c1cc(-c2ccccc2)sc1NC(=O)CSc1nnnn1C	0.9	0.1	-1.3	3.1	-1.7	x	x
CCOCCCn1c(=NC(C)=O)c(C#N)cc2c(=O)n3ccccc3nc21	i	22.6*	i	i	i	6.3	16.7*
SMILES	PLC-gamma1 inh	KLK7 zymogen act	ADAM17 inh	PLC-beta3 inh	ADAM10 inh	proKLK7 act conf	EDANS interfere	others
CN(C(=O)c1cccnc1)c1nnc(-c2ccccn2)s1	-9.1	73.3*	-65.3	-9.7	-204.2	38.6*	37.3*
COc1ccc(C2C(C#N)=C(C)NC3=C2C(=O)CC(C)(C)C3)cc1 (stereo not given)	i	20.6*	-329.0	i	i	60.7*	66.1*
COc1cc2c(cc1OC)CN(Cc1nc3ccsc3c(=O)[nH]1)CC2	-380.7	30.8*	-94.4	i	-262.2	8.5	12.8*
CCCc1cc2c(cc1NC(=O)c1ccccc1F)OCO2	3.4	0.4	0.0	2.9	-5.8	x	x
CN(C)CCCNC(=O)C[C@H]1C[C@H](C(=O)N2CCOCC2)[C@@]2(C)c3[nH]c4cc(-c5ccco5)ccc4c3CCN2C1=O	-299.6	53.7*	-119.4	-367.6	-405.7	55.5*	56.6*
CCOC(=O)c1cc2c(=O)n3ccccc3nc2n(CCOC)c1=NC(=O)c1ccncc1	i	23.9*	i	i	i	8.2	12.8*
COc1ccc(C(=O)Oc2ccc3ccc(=O)oc3c2)cc1	-62.9	19.5*	-48.5	-93.7	-110.9	122.3*	128.0*
O=C(NC(c1ccc(Cl)cc1)c1ccsc1)C1CCN(Cc2ccc(Oc3ccccc3)cc2)CC1 (stereo not given)	-0.5	0.1	3.1	0.8	5.0	x	x
O=C1CCN(S(=O)(=O)c2ccc(Cl)cc2)N1	3.4	-0.5	-0.8	-2.9	5.4	x	x
O=C(Nc1ccc(S(=O)(=O)N2CCOCC2)cc1)c1ccc(S(=O)(=O)N2CCOCC2)cc1	0.5	0.2	-1.8	-0.4	6.3	x	x
CCC[C@@H](NS(=O)(=O)c1ccc(C)cc1)C(=O)Oc1ccc2c3c(c(=O)oc2c1)CCC3	i	42*	i	i	i	631*	536*
O=C(Nc1c(-c2ccccc2)nc2ncccn12)c1ccccc1	-216.1	12.7*	-67.5	-305.9	-237.8	59.8*	13.6*	K7 EDANS ctr=i
O=C(Nc1ccc(C2=CN(Cc3ccccc3)CCC2=O)cc1)OCc1ccccc1	1.0	19.9*	-4.5	1.0	2.6	-0.3	0.8
Cc1ccc(OCC(=O)c2cc(C)n(CC(F)(F)F)c2C)c([N+](=O)[O-])n1	0.0	1.1	1.3	-5.6	-0.1	x	x
COc1ccc(C2Nc3ccccc3C(=O)N2NS(=O)(=O)c2ccc(C)cc2)cc1 (stereo not given)	-166.4	16.1*	-74.3	-185.2	-218.1	4.3	5.6*
Cn1c(CSc2nc3ccccc3s2)n[nH]c1=S	-4.3	0.1	-4.4	0.8	0.1	x	x
Cc1nc2nc(-c3ccccc3)cn2nc1C	i	64.0*	i	i	i	69.8*	72.3*
